Source: paper PMC7862700, “An all-to-all approach to the identification of sequence-specific readers for epigenetic DNA modifications on cytosine”

Legend:
Assay in all cases: DAPPL (digital affinity profiling via proximity ligation, sequencing); 10 mM Tris-HCl pH 7.5, 50 mM NaCl, 1 mM DTT, 4% glycerol, room temperature, 30 min; GST-TFs on glutathione beads, 16-mer random dsDNA library, 0.1% formaldehyde crosslink after washing; high values mean tight binding
Settings in all cases: protein: recombinant; tags: N-terminal GST; dsDNA, one strand shown
FLI1 = target: T1, FLI1 (Homo sapiens, UniProt Q01543 1-452)
T1 sequence: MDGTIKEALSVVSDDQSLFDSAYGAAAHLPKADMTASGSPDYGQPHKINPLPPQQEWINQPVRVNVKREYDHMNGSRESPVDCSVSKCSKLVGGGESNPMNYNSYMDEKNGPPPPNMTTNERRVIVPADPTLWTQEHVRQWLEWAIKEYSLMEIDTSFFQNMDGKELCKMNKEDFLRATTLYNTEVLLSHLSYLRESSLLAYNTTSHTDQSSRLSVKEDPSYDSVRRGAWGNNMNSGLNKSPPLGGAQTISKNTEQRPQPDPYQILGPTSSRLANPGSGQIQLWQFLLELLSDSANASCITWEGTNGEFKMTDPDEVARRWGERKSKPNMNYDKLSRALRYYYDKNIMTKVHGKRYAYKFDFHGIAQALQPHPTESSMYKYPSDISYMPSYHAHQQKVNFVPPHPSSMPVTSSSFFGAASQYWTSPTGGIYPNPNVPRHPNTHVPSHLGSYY
Outline: (§1)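 Sequencing on an Illumina NextSeq500 followed washing, crosslinking with 0.1% formaldehyde, proximity ligation (BsaI/T4 ligase, 1 h, 37 °C) and PCR amplification of pools that had been incubated for 30 min at room temperature with 200 nmole of a random double-stranded 16-mer DNA library in Tris/NaCl/DTT/glycerol buffer. Each pool held DNA-barcoded human transcription factors, expressed in yeast as GST fusions and captured on glutathione beads, plus a tag-only sample. Binding signal is a hexamer's read frequency for a factor divided by its frequency in the tag-only sample.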

ELK1 = target: T2, ELK1 (Homo sapiens, UniProt P19419 1-428)
T2 sequence: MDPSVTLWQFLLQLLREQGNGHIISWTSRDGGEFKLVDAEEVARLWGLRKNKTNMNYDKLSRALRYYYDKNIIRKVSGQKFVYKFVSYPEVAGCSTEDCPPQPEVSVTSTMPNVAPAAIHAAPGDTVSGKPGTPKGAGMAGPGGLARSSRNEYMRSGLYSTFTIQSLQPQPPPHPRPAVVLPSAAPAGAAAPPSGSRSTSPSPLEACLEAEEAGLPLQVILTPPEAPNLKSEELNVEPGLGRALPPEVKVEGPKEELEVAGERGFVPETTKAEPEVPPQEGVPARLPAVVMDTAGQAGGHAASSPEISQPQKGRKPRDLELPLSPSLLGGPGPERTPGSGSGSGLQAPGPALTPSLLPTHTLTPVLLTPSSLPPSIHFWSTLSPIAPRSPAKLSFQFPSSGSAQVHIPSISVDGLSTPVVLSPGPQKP
Outline: as §1

GABPA = target: T3, GABPA (Homo sapiens, UniProt Q06546 1-454)
T3 sequence: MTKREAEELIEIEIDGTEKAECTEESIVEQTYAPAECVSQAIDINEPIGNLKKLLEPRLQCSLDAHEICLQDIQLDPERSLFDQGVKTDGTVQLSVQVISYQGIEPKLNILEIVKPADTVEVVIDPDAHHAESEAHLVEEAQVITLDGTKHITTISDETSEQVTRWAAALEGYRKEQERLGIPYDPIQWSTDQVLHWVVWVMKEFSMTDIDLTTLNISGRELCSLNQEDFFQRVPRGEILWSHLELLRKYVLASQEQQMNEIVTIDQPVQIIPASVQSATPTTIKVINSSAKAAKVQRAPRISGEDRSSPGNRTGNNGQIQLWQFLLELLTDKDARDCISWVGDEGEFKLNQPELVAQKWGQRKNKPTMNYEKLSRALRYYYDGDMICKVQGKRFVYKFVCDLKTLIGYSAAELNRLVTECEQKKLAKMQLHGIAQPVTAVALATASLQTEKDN
Outline: as §1

ERG = target: T4, ERG (Homo sapiens, UniProt P11308 1-479)
T4 sequence: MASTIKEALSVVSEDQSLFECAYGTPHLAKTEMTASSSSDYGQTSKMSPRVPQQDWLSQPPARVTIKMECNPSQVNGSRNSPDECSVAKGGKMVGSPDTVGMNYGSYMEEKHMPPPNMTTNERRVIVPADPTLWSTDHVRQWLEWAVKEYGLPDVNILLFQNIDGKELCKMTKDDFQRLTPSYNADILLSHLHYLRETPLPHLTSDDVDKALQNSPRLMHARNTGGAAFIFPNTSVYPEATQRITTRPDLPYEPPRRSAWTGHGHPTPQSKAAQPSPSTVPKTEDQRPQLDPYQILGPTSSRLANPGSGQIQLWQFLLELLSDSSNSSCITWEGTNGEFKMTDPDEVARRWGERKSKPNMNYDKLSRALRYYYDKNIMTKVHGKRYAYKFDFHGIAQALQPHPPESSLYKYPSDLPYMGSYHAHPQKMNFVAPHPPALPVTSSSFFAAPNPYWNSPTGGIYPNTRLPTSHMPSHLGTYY
Outline: as §1

ELF1 = ELF1 (Homo sapiens, UniProt P32519 1-619)
Chain of ELF1 (P32519 whole entry): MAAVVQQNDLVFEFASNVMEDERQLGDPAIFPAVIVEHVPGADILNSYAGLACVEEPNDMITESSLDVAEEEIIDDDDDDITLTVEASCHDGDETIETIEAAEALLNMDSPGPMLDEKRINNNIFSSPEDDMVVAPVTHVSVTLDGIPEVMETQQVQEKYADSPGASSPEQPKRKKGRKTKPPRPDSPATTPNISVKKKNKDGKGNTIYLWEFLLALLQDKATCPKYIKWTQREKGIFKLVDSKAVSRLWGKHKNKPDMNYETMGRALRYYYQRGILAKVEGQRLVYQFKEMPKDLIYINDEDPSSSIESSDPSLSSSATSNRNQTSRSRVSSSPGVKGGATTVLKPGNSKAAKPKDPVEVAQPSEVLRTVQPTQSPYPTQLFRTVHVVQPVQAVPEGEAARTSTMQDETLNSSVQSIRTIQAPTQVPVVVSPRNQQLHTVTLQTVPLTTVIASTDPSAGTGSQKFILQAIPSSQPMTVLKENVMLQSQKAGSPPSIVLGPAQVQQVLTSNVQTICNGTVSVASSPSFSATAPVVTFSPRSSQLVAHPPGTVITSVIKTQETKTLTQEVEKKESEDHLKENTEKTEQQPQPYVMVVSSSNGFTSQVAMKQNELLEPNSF
Outline: as §1

EHF = target: T5, EHF (Homo sapiens, UniProt Q9NZC4 1-300)
T5 sequence: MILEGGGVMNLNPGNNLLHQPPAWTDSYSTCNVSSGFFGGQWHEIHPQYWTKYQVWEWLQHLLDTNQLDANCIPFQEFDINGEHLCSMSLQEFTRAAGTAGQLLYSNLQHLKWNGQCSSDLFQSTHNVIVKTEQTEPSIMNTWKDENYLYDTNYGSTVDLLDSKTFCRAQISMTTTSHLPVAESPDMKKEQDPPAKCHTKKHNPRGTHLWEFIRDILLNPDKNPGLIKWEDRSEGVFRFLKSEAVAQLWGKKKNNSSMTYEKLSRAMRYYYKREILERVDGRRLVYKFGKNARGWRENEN
Outline: as §1

SPI1 = SPI1 (Homo sapiens, UniProt P17947 1-270)
Outline: as §1

SPIB = SPIB (Homo sapiens, UniProt Q01892 1-262)
Chain of SPIB (Q01892 whole entry): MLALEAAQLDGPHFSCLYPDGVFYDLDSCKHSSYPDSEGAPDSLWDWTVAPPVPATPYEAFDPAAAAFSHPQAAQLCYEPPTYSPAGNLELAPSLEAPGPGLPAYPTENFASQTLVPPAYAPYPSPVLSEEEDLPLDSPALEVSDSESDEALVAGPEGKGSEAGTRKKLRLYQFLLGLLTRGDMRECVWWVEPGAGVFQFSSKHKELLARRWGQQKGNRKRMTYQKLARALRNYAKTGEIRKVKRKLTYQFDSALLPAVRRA
Outline: as §1

ELK3 = target: T6, ELK3 (Homo sapiens, UniProt P41970 1-407)
T6 sequence: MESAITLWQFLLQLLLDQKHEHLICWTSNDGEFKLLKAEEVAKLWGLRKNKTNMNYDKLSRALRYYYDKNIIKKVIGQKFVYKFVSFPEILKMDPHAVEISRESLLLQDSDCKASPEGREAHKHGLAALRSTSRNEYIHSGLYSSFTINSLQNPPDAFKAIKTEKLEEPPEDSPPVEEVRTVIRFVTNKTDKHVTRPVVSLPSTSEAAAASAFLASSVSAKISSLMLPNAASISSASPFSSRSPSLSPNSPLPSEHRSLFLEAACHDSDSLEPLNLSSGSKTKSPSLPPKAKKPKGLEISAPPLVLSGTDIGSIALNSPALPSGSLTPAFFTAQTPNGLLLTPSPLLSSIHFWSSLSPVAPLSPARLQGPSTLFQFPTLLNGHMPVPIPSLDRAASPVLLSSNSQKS
Outline: as §1

With TCGATC as the sequence, how does the binding signal (FLI1) read?
The binding signal was 1.31 fold enrichment (6-mer frequency, TF over GST control).

What about the binding signal (ELK1) of the same sequence?
The binding signal was 1.08 fold enrichment (6-mer frequency, TF over GST control).

What about the binding signal (GABPA) of the same sequence?
Its binding signal is 1.14 fold enrichment (6-mer frequency, TF over GST control).

And the binding signal (ERG)?
Its binding signal is 1.18 fold enrichment (6-mer frequency, TF over GST control).

What about the binding signal (ELF1) of the same sequence?
Its binding signal is 1.27 fold enrichment (6-mer frequency, TF over GST control).

What about the binding signal (EHF) of the same sequence?
Its binding signal is 1.16 fold enrichment (6-mer frequency, TF over GST control).

What about the binding signal (SPI1) of the same sequence?
The binding signal was 1.11 fold enrichment (6-mer frequency, TF over GST control).

What about the binding signal (SPIB) of the same sequence?
The binding signal was 1.25 fold enrichment (6-mer frequency, TF over GST control).

What about the binding signal (ELK3) of the same sequence?
The binding signal was 1.27 fold enrichment (6-mer frequency, TF over GST control).

How did the binding signal (FLI1) turn out when AACTCG was run?
The binding signal was 1.41 fold enrichment (6-mer frequency, TF over GST control).

What about the binding signal (ELK1) of the same sequence?
The binding signal was 1.33 fold enrichment (6-mer frequency, TF over GST control).

What about the binding signal (GABPA) of the same sequence?
The binding signal was 1.4 fold enrichment (6-mer frequency, TF over GST control).

What about the binding signal (ERG) of the same sequence?
Its binding signal is 1.32 fold enrichment (6-mer frequency, TF over GST control).

What about the binding signal (ELF1) of the same sequence?
Its binding signal is 1.39 fold enrichment (6-mer frequency, TF over GST control).

And the binding signal (EHF)?
Its binding signal is 1.28 fold enrichment (6-mer frequency, TF over GST control).

And the binding signal (SPI1)?
The binding signal was 1.4 fold enrichment (6-mer frequency, TF over GST control).

What about the binding signal (SPIB) of the same sequence?
Its binding signal is 1.37 fold enrichment (6-mer frequency, TF over GST control).

And the binding signal (ELK3)?
The binding signal was 1.24 fold enrichment (6-mer frequency, TF over GST control).

With TCCACA as the sequence, how does the binding signal (FLI1) read?
Its binding signal is 1.3 fold enrichment (6-mer frequency, TF over GST control).

What about the binding signal (ELK1) of the same sequence?
Its binding signal is 1.27 fold enrichment (6-mer frequency, TF over GST control).

And the binding signal (GABPA)?
The binding signal was 1.26 fold enrichment (6-mer frequency, TF over GST control).

And the binding signal (ERG)?
Its binding signal is 1.19 fold enrichment (6-mer frequency, TF over GST control).

What about the binding signal (ELF1) of the same sequence?
The binding signal was 1.23 fold enrichment (6-mer frequency, TF over GST control).

What about the binding signal (EHF) of the same sequence?
Its binding signal is 1.25 fold enrichment (6-mer frequency, TF over GST control).

And the binding signal (SPI1)?
Its binding signal is 1.28 fold enrichment (6-mer frequency, TF over GST control).

What about the binding signal (SPIB) of the same sequence?
Its binding signal is 1.14 fold enrichment (6-mer frequency, TF over GST control).

And the binding signal (ELK3)?
Its binding signal is 1.35 fold enrichment (6-mer frequency, TF over GST control).

Which binding signal (FLI1) does the source give for CAAAAT here?
Its binding signal is 1.16 fold enrichment (6-mer frequency, TF over GST control).

And the binding signal (ELK1)?
Its binding signal is 1.11 fold enrichment (6-mer frequency, TF over GST control).

What about the binding signal (GABPA) of the same sequence?
Its binding signal is 1.2 fold enrichment (6-mer frequency, TF over GST control).

What about the binding signal (ERG) of the same sequence?
The binding signal was 1.27 fold enrichment (6-mer frequency, TF over GST control).

And the binding signal (ELF1)?
Its binding signal is 1.18 fold enrichment (6-mer frequency, TF over GST control).

And the binding signal (EHF)?
The binding signal was 1.16 fold enrichment (6-mer frequency, TF over GST control).

What about the binding signal (SPI1) of the same sequence?
Its binding signal is 1.28 fold enrichment (6-mer frequency, TF over GST control).

What about the binding signal (SPIB) of the same sequence?
Its binding signal is 1.18 fold enrichment (6-mer frequency, TF over GST control).

What about the binding signal (ELK3) of the same sequence?
Its binding signal is 1.21 fold enrichment (6-mer frequency, TF over GST control).

Which results are given for CTGCAA?
binding signal (FLI1): 1.29 fold enrichment (6-mer frequency, TF over GST control); binding signal (ELK1): 1.3 fold enrichment (6-mer frequency, TF over GST control); binding signal (GABPA): 1.2 fold enrichment (6-mer frequency, TF over GST control); binding signal (ERG): 1.23 fold enrichment (6-mer frequency, TF over GST control); binding signal (ELF1): 1.36 fold enrichment (6-mer frequency, TF over GST control); binding signal (EHF): 1.2 fold enrichment (6-mer frequency, TF over GST control); binding signal (SPI1): 1.31 fold enrichment (6-mer frequency, TF over GST control); binding signal (SPIB): 1.27 fold enrichment (6-mer frequency, TF over GST control); binding signal (ELK3): 1.33 fold enrichment (6-mer frequency, TF over GST control)

Which binding signal (FLI1) does the source give for ACTATT here?
The binding signal was 1.29 fold enrichment (6-mer frequency, TF over GST control).

What about the binding signal (ELK1) of the same sequence?
The binding signal was 1.17 fold enrichment (6-mer frequency, TF over GST control).

And the binding signal (GABPA)?
The binding signal was 1.33 fold enrichment (6-mer frequency, TF over GST control).

What about the binding signal (ERG) of the same sequence?
Its binding signal is 1.3 fold enrichment (6-mer frequency, TF over GST control).

What about the binding signal (ELF1) of the same sequence?
Its binding signal is 1.27 fold enrichment (6-mer frequency, TF over GST control).

And the binding signal (EHF)?
Its binding signal is 1.3 fold enrichment (6-mer frequency, TF over GST control).

What about the binding signal (SPI1) of the same sequence?
The binding signal was 1.22 fold enrichment (6-mer frequency, TF over GST control).

What about the binding signal (SPIB) of the same sequence?
Its binding signal is 1.26 fold enrichment (6-mer frequency, TF over GST control).

And the binding signal (ELK3)?
Its binding signal is 1.28 fold enrichment (6-mer frequency, TF over GST control).

Which binding signal (FLI1) does the source give for ATAATA here?
The binding signal was 1.13 fold enrichment (6-mer frequency, TF over GST control).

And the binding signal (ELK1)?
Its binding signal is 1.07 fold enrichment (6-mer frequency, TF over GST control).

And the binding signal (GABPA)?
Its binding signal is 1.18 fold enrichment (6-mer frequency, TF over GST control).

And the binding signal (ERG)?
Its binding signal is 1.17 fold enrichment (6-mer frequency, TF over GST control).

What about the binding signal (ELF1) of the same sequence?
Its binding signal is 1.23 fold enrichment (6-mer frequency, TF over GST control).

What about the binding signal (EHF) of the same sequence?
The binding signal was 1.24 fold enrichment (6-mer frequency, TF over GST control).

And the binding signal (SPI1)?
The binding signal was 1.18 fold enrichment (6-mer frequency, TF over GST control).

And the binding signal (SPIB)?
Its binding signal is 1.18 fold enrichment (6-mer frequency, TF over GST control).

What about the binding signal (ELK3) of the same sequence?
Its binding signal is 1.11 fold enrichment (6-mer frequency, TF over GST control).
